VDR inh = inhibitors of human vitamin D receptor; 400,000 tested, 0.93% active; Potency, µM, inactives show max response, negative = inhibition, usual class: inhibitors; VDR-SRC2-3 peptide fluorescence polarization, 2 h; AID 504847; also: potency is read from the fitted curve at half-maximal effect; % is scaled to controls: 0 for no effect and ±100 for the full control effect
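Inhibition of the VDR/SRC2-3 peptide interaction is quantified by fluorescence polarization. Compounds (23 nl, pintool) incubate with the reagents for 2 hours at ambient room temperature.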
PLK1 PBD inh = blocks phosphopeptide binding to human PLK1 polo-box domain; P53350; Potency, µM, for the others: max response, negative = inhibition, most hits filed as inhibitors; 360,000 tested, 2.8% active; Plk1 PBD binding of FITC phosphopeptide, fluorescence polarization; AID 720504; also: potency is read from the fitted curve at half-maximal effect; series mostly up to about 57 µM; % is scaled to controls: 0 for no effect and ±100 for the full control effect; nearly all actives have a fitted effect of over 65% in size
KAT2A inh = inhibitors of human GCN5L2 histone acetyltransferase; Q92830; GCN5L2 HAT assay, ThioGlo1 CoA-SH fluorescence; Potency, µM (highest dose often 58.9 µM), for the others: at the highest dose activity change, negative = inhibition, usual class: inhibitors; 390,000 tested, 0.21% active; also: potency is read from the fitted curve at half-maximal effect; % is scaled to controls: 0 for no effect and ±100 for the full control effect
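Preincubate 20nM GCN5L2 with compound 15 min, RT → add 50uM ThioGlo1 + 75uM H3(1-25) + 70uM acetyl-CoA → read fluorescence 0 and 20 min. Primary qHTS; fluorescent artifacts likely.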
PI5P4K alpha inh = blocks human PI5P4K alpha kinase activity | P48426 | PI5P4Kalpha enzyme, ADP-Glo luminescence, 60 min; active compounds read low | max response, % | 330,000 tested, 1.2% active | AID 652105; active = max response of -50% or lower; inconclusive = between -30% and -50%; inactive = -30% or higher; also: value at the top dose of about 77 µM; % is scaled to controls: 0 for no effect and ±100 for the full control effect
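Enzyme plus substrate dispensed, test compounds pinned in, then ATP (5 microM final) added. After 60 min at RT, ADP-Glo reagent 1 for 45 min and reagent 2 for 30 min preceded luminescence imaging.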
Rango release inh = inhibitors of RanGTP-induced Rango-importin beta complex dissociation. Potency, µM (top dose mostly 46.1 µM), without a hit: at the top dose activity change, negative = inhibition. O95149+P62826. Biochemical FRET Rango-importin beta, RanGTP-induced dissociation. 340,000 tested, 0.071% active; calls by dose curve; also: potency is read from the fitted curve at half-maximal effect; % of control where 0% means no effect; nearly all actives have a fitted effect of over 45% in size
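Compounds preincubate 5 min with complex of recombinant Rango and importin beta in PBS with 1 mM DTT. Ran (0.6 uM) loaded with 2 mM GTP plus 0.2 uM RCC1 starts dissociation; FRET is recorded 45 min later.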
Rango complex inh = Rango-importin beta binding inhibition | AID 540263 | Q14974 | 340,000 tested, 0.031% active | Potency, µM (series often up to 92.2 µM), without a hit: top-dose inhibition of complex formation | Rango CFP/YFP FRET sensor + importin beta, 45 min; calls by dose curve;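 also: potency is read from the fitted curve at half-maximal effect; 0% = DMSO wells and 100% = buffer wells lacking importin beta; nearly all actives have a fitted effect of over 15% in size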
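FRET biosensor (snurportin 1 IBB flanked by EYFP and cerulean), 50 nM, with compound 5 min, then 0.125 microM importin beta in PBS, 1 mM DTT, 0.02% Tween-20, 0.1% BSA. CFP/YFP ratio read after 45 min at room temperature; pre-read flags interference.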
Active calls of the source: *; ? = inconclusive; / = no result shown; ! = not confirmed by another sample. This is a sample that favours compounds with a hit; in the whole collection about 3.6% have one here. Unless noted, calls follow the shape of the dose curve; as a rule, active = well fitted curve in the direction sought with a large enough effect; inconclusive = small, poorly fitted or top-dose-only effect, or another doubt; inactive = no such curve, though single readings can be large; an effect the other way counts as inactive or inconclusive.

SMILES | VDR inh | PLK1 PBD inh | KAT2A inh | PI5P4K alpha inh | Rango release inh | Rango complex inh
CSc1cccc(NC(=O)N2CCN(S(=O)(=O)c3ccc4c(ccn4C)c3)CC2)c1 | 5% | / | -16% | / | / | /
O=C(N/N=C/c1cc(Br)c(O)c(Br)c1O)c1cccnc1 | -5% | -19% | -15% | -59* | ? | -1%
O=C(NC(=S)Nn1cnnc1)c1ccccc1 | -15% | ? | 1% | ? | 5% | 0%
COC(=O)c1sc2ccccc2c1N | -28% | 27µM* | -10% | -15 | -2% | 2%
COc1ccccc1CNc1nc(NCc2cccs2)nc2ccsc12 | / | 5% | / | -29 | / | /
Clc1ccc2c(SCC3CO3)c3ccccc3nc2c1 (stereo not drawn) | 40µM* | -26% | / | 2 | -19% | ?
COc1ccccc1N1CCN(C(=O)c2ccc3c(c2)N(Cc2ccccc2)C(=O)c2ccccc2S3(=O)=O)CC1 | -10% | / | -8% | / | / | /
CNc1nc(NCc2ccc(C)cc2C)c2sccc2n1 | / | -14% | / | -5 | / | /
O=C(O)c1cccc(NC(=O)c2cn(-c3ccccc3)nc2-c2ccncc2)c1 | -10% | 24µM* | -7% | ? | -15% | 6%
Clc1ccccc1CNc1ncnc2c1c(-c1ccccc1)cn2-c1ccccc1 | 0% | / | -7% | / | / | /
Cc1ccc2onc(CNC(=O)NCc3ccccc3)c2c1 | 2% | / | -5% | / | / | /
C=CCN1C(=O)C(C)(C)Nc2ccccc21 | 6% | -7% | -3% | 0 | 9% | 4%
COc1cccc(CNC(=O)c2ccc(CSc3nc4ccncc4n3Cc3cccc(C)c3)cc2)c1 | 4% | / | -6% | / | / | /
O=C(N/N=C/C=C/c1ccco1)c1ccncc1 | ? | -3% | ? | -28 | 6% | 0%
O=c1[nH]c(-c2ccc(Cl)cc2)cs1 | -9% | -13% | -4% | 1 | 34% | 1%
Cc1cc2[nH]c(=S)[nH]c2cc1C | -12% | 6µM* | -1% | ? | 15% | 0%
Oc1c(C(c2ccccc2Cl)N2CCC(O)CC2)sc2nc(-c3ccco3)nn12 (stereo not drawn) | -8% | / | -13% | / | / | /
CCc1c(C)c2cc(Cl)c(O)c(CN(C)C)c2oc1=O | -11% | -9% | 28µM* | / | ? | ?
S=C(c1ccccc1)N1CCN(c2ccccc2)CC1 | -12% | 27µM* | / | 3 | 1% | 0%
CSc1nnc(-c2ccco2)c(-c2ccco2)n1 | -4% | 27µM* | ? | ? | -6% | ?
CC(=O)Nc1ccccc1OCc1cc(=O)n2c3c(sc2n1)CCCC3 | -12% | / | 0% | / | / | /
Nc1nnc(CC(=O)N/N=C/c2ccc(-c3ccccc3Cl)o2)s1 | 10% | -7% | 57% | -53* | -11% | -1%
Cc1nc(Nc2ccc(Cl)cc2)c2oc3ccccc3c2n1 | ? | 27µM* | 3% | 3 | 11% | -1%
O=C1NC(=S)S/C1=C\c1ccc(SCc2ccccc2)o1 | ? | 27µM* | -6% | -77* | -19% | ?
Cc1ccc(-c2n[nH]c(=S)n2Cc2ccccc2)cc1 | -13% | -8% | 1% | / | -6% | 0%
CN1CCC(=NNC(=O)C(=O)Nc2cccc(Br)c2)CC1 | 71µM* | 12µM* | 2% | -21 | 3% | -2%
Cc1ccc2c(=O)c(C(=O)c3ccccc3)cn(CC(=O)NCc3ccccc3)c2n1 | 13% | / | 2% | / | / | /
COC(=O)c1cc(-c2ccccc2)sc1NC(=O)CN1C(=O)c2ccccc2C1=O | -27% | 12µM* | 0% | -11 | -2% | 7%
O=C(O)c1cc(-c2ccco2)nc2ccc(Br)cc12 | 20µM*! | 4.2µM*! | ? | -87*! | 2% | -1%
O=Cc1ccc2oc3nc4n(c(=O)c3c(=O)c2c1)CCCS4 | 7% | ? | ? | -73* | -4% | 0%

Compound activity (PubChem)
